The nature of assay [1]: NCI Yeast Anticancer Drug Screen. Data for the rad50 strain (AID 155).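 Further: 0% = growth of vehicle-only cultures of the same strain.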 As to conditions: S. cerevisiae rad50 strain growth inhibition, hits give high values. The procedure, abridged:
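Vehicle-treated cultures provide the reference for the growth inhibition reported for compound-exposed, repair-deficient yeast.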

The nature of assay [2]: NCI Yeast Anticancer Drug Screen. Data for the mec2-1 strain (AID 157). As to conditions: S. cerevisiae mec2-1 strain, hits give high values. In short, it runs like this:
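Growth inhibition is read against vehicle-treated controls after compound exposure of the mec2-1 yeast strain, which is defective in DNA damage repair or cell cycle control.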

The nature of assay [3]: NCI Yeast Anticancer Drug Screen. Data for the sgs1 mgt1 strain (AID 161).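 Further: 0% = growth of cultures given vehicle only.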 As to conditions: S. cerevisiae sgs1 mgt1 strain, hits give high values. In short, it runs like this:
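Percent growth inhibition was derived by comparing compound-exposed mutant yeast with vehicle-exposed cultures. The strain carries alterations in DNA damage repair.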

Assay [4] can be described thus: NCI Yeast Anticancer Drug Screen. Data for the cln2 rad14 strain (AID 165).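 Further: 0% = growth equal to vehicle treated cultures.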 The following applies: S. cerevisiae cln2 rad14 strain, hits give high values. In short, it runs like this: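 Growth inhibition, relative to vehicle-treated controls, is the read-out. The test organism is a yeast strain with defined genetic alterations, cln2 rad14.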
Assay [5] is described as follows: NCI Yeast Anticancer Drug Screen. Data for the bub3 strain (AID 167). The following applies: S. cerevisiae bub3 mutant strain, hits give high values. In short, it runs like this:
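Mutant yeast screening strain plus compound; vehicle-treated cultures serve as the 0% inhibition reference.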

Assay [6] can be described thus: NCI Yeast Anticancer Drug Screen. Data for the mlh1 rad18 strain (AID 175). As to conditions: S. cerevisiae mlh1 rad18 strain growth inhibition, hits give high values. The procedure, abridged:
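Cells of a genetically altered yeast strain, deficient in DNA damage repair, were treated with compound. Their growth was then compared with that of vehicle-treated cultures to give inhibition.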

[7] abbreviates: at 5.0 µM (retest, dose inferred, filed as 0.5).
Where [8] appears, read: at 50.0 µM (retest, dose inferred, filed as 5.0).

Compounds without any hit were thinned out: in the full panel of roughly 79,000, 15% have a hit. A number with no mark means an inactive call. The source made the active and inactive calls. No stated cut-off is given here; in the data, active means growth inhibition above about 70%; inactive means the rest.

Consider `COc1cc(-c2nn3c(=O)n(-c4ccc(Cl)cc4)c(=O)nc3s2)cc(OC)c1OC`, for which the growth inhibition in assay [1] (setting [7]) was 6%; in assay [1] (setting [8]), -2%; in assay [1] (at 50.0 µM), 30.8%; in assay [2] (setting [7]) it was 0%; in assay [2] (setting [8]) it was 18%; in assay [2] (at 50.0 µM), -0.6%. The growth inhibition was 1% in assay [3] (setting [7]); 4% in assay [3] (setting [8]); 20.9% in assay [3] (at 50.0 µM); 7% in assay [4] (setting [7]); -7% in assay [4] (setting [8]); 24% in assay [4] (at 50.0 µM). The growth inhibition in assay [5] (setting [7]) was 1%; in assay [5] (setting [8]), 17%; in assay [5] (at 50.0 µM), 3.3%; in assay [6] (setting [7]), -2%; in assay [6] (setting [8]), 3%; in assay [6] (at 50.0 µM), 2.35%.
Take `COc1ccc(C(C)c2cc3c(cc2O)OCO3)cc1` (centres undefined): the growth inhibition in assay [1] (setting [7]) was 7%; in assay [1] (setting [8]) it was 99% (active); in assay [1] (at 50.0 µM), 98.5% (active); in assay [2] (setting [7]), -8%; in assay [2] (setting [8]), 48%; in assay [2] (at 50.0 µM), 98.7% (active). In addition, the growth inhibition was -3% in assay [3] (setting [7]); 56% in assay [3] (setting [8]); 98.8% (active) in assay [3] (at 50.0 µM); -23% in assay [4] (setting [7]); 58% in assay [4] (setting [8]); 97.1% (active) in assay [4] (at 50.0 µM). The growth inhibition was -22% in assay [5] (setting [7]); 76% (active) in assay [5] (setting [8]); 98.5% (active) in assay [5] (at 50.0 µM); 7% in assay [6] (setting [7]); 97% (active) in assay [6] (setting [8]); 98% (active) in assay [6] (at 50.0 µM).
Turning to `CSC(=Nc1ccccc1)/N=C(\SCc1ccccc1)N(C)C`, the growth inhibition was 45% in assay [1] (setting [7]); 98% (active) in assay [1] (setting [8]); 99.3% (active) in assay [1] (at 50.0 µM); 26% in assay [2] (setting [7]); 45% in assay [2] (setting [8]); 99.7% (active) in assay [2] (at 50.0 µM). Besides, the growth inhibition in assay [3] (setting [7]) was 27%; in assay [3] (setting [8]), 99% (active); in assay [3] (at 50.0 µM), 99.2% (active); in assay [4] (setting [7]), 13%; in assay [4] (setting [8]) it was 99% (active); in assay [4] (at 50.0 µM) it was 98.8% (active). Moreover, the growth inhibition in assay [5] (setting [7]) is -30%; in assay [5] (setting [8]), 99% (active); in assay [5] (at 50.0 µM) it was 99.5% (active); in assay [6] (setting [7]), 44%; in assay [6] (setting [8]), 99% (active); in assay [6] (at 50.0 µM) it was 99.3% (active).
`O=C(Nc1ccc(Cl)cc1)Nc1nnc2nc(C(C(=O)c3ccc(F)cc3)c3nc4nnc(NC(=O)Nc5ccc(Cl)cc5)n4[nH]c3=O)c(=O)[nH]n12`: the growth inhibition in assay [1] (setting [7]) is -11%; in assay [1] (setting [8]), 32%; in assay [1] (at 50.0 µM) it was 99.5% (active); in assay [2] (setting [7]), -19%; in assay [2] (setting [8]) it was 56%; in assay [2] (at 50.0 µM), 99.5% (active). Moreover, the growth inhibition in assay [3] (setting [7]) is 4%; in assay [3] (setting [8]) it was 33%; in assay [3] (at 50.0 µM), 99.5% (active); in assay [4] (setting [7]), -38%; in assay [4] (setting [8]), 36%; in assay [4] (at 50.0 µM), 99.2% (active). For the same compound, the growth inhibition in assay [5] (setting [7]) is -26%; in assay [5] (setting [8]), 48%; in assay [5] (at 50.0 µM), 99% (active); in assay [6] (setting [7]) it was -10%; in assay [6] (setting [8]), 64%; in assay [6] (at 50.0 µM), 99.5% (active).
For the compound `CC1(c2ccc(Cl)cc2)OC(=O)c2c1ccc1ccccc21` (centres undefined), the growth inhibition in assay [1] (setting [7]) is 13%; in assay [1] (setting [8]), 55%; in assay [1] (at 50.0 µM), 97.7% (active); in assay [2] (setting [7]) it was -1%; in assay [2] (setting [8]), 53%; in assay [2] (at 50.0 µM), 93.6% (active). Moreover, the growth inhibition in assay [3] (setting [7]) was 7%; in assay [3] (setting [8]), 55%; in assay [3] (at 50.0 µM) it was 98% (active); in assay [4] (setting [7]), 2%; in assay [4] (setting [8]), 47%; in assay [4] (at 50.0 µM), 88.8% (active). For the same compound, the growth inhibition was 22% in assay [5] (setting [7]); 52% in assay [5] (setting [8]); 97.8% (active) in assay [5] (at 50.0 µM); -1% in assay [6] (setting [7]); 75% (active) in assay [6] (setting [8]); 96% (active) in assay [6] (at 50.0 µM).
As to `Nc1ccc(C(=O)Nc2ccc(C(=O)Nc3ccc(/C=C/c4ccc(NC(=O)c5ccc(N)cc5)cc4S(=O)(=O)O)c(S(=O)(=O)O)c3)cc2)cc1`, the growth inhibition in assay [1] (setting [7]) is -2%; in assay [1] (setting [8]) it was 87% (active); in assay [1] (at 50.0 µM) it was 68.5%; in assay [2] (setting [7]), -21%; in assay [2] (setting [8]), 76% (active); in assay [2] (at 50.0 µM), 72.8% (active). For the same compound, the growth inhibition in assay [3] (setting [7]) was 3%; in assay [3] (setting [8]) it was 78% (active); in assay [3] (at 50.0 µM) it was 69.3%; in assay [4] (setting [7]), 16%; in assay [4] (setting [8]) it was 39%; in assay [4] (at 50.0 µM), 18.3%. Moreover, the growth inhibition in assay [5] (setting [7]) is -15%; in assay [5] (setting [8]), 82% (active); in assay [5] (at 50.0 µM) it was 70.4% (active); in assay [6] (setting [7]), -15%; in assay [6] (setting [8]) it was 61%; in assay [6] (at 50.0 µM), 74.2% (active).
For the compound `CN(C)C(=S)N1C(=S)N(c2ccccc2)C(=Nc2ccccc2)C1=Nc1ccccc1`, the growth inhibition in assay [1] (setting [7]) is -25%; in assay [1] (setting [8]), -4%; in assay [1] (at 50.0 µM), 49.4%; in assay [2] (setting [7]), -9%; in assay [2] (setting [8]) it was -11%; in assay [2] (at 50.0 µM) it was -23.6%. The growth inhibition is -3% in assay [3] (setting [7]); -12% in assay [3] (setting [8]); -5% in assay [3] (at 50.0 µM); -18% in assay [4] (setting [7]); -12% in assay [4] (setting [8]); -18.3% in assay [4] (at 50.0 µM). For the same compound, the growth inhibition in assay [5] (setting [7]) is -13%; in assay [5] (setting [8]) it was -8%; in assay [5] (at 50.0 µM) it was -30.1%; in assay [6] (setting [7]), -20%; in assay [6] (setting [8]), -24%; in assay [6] (at 50.0 µM) it was -7.7%.
On to `CCOC(=O)/C=C\c1c(Cl)n(-c2ccccc2)c(=O)n(-c2ccccc2)c1=O`, for which the growth inhibition is 31% in assay [1] (setting [7]); 98% (active) in assay [1] (setting [8]); 87.7% (active) in assay [1] (at 50.0 µM); 24% in assay [2] (setting [7]); 99% (active) in assay [2] (setting [8]); 90.5% (active) in assay [2] (at 50.0 µM). Further, the growth inhibition was 23% in assay [3] (setting [7]); 99% (active) in assay [3] (setting [8]); 89.8% (active) in assay [3] (at 50.0 µM); 26% in assay [4] (setting [7]); 99% (active) in assay [4] (setting [8]); 90.3% (active) in assay [4] (at 50.0 µM). Also, the growth inhibition is 31% in assay [5] (setting [7]); 99% (active) in assay [5] (setting [8]); 85.6% (active) in assay [5] (at 50.0 µM); 27% in assay [6] (setting [7]); 98% (active) in assay [6] (setting [8]); 92.3% (active) in assay [6] (at 50.0 µM).

(Values after PubChem BioAssay (NCI).)
